Whole data set: some 1,900 compounds, median “excess over highest single agent (ExcessHSA) synergy score, 6x6 matrix” near -83, cut for the lowest 2% near -370. The sample holds the lowest values, similar compounds and a random draw of the others, so the mix is not that of the screen.

The subject of the assay is NCI-H446. In words: excess over highest single agent (ExcessHSA) synergy score, 6x6 matrix; higher = less synergy (more negative = stronger synergy). The settings on record: 72 h; CellTiter-Glo viability.
On to `CC(C)Oc1cc(Nc2nc(N[C@@H](C)c3ccc(F)cn3)ncc2Cl)n[nH]1` + Cc1sc2c(c1C)C(c1ccc(Cl)cc1)=N[C@@H](CC(=O)OC(C)(C)C)c1nnc(C)n1-2 [NCGC00250412-19], for which the “excess over highest single agent” value was -396.

As to `Cc1cc(Nc2nc(N[C@@H](C)c3ccc(F)cc3)c(C#N)cc2F)n[nH]1` + Cc1sc2c(c1C)C(c1ccc(Cl)cc1)=N[C@@H](CC(=O)OC(C)(C)C)c1nnc(C)n1-2 [NCGC00250412-19], the “excess over highest single agent” value was -209.

For the compound `Cc1cc(Nc2nc(N[C@@H](C)c3ncc(F)cn3)ncc2Cl)[nH]n1` + Cc1sc2c(c1C)C(c1ccc(Cl)cc1)=N[C@@H](CC(=O)OC(C)(C)C)c1nnc(C)n1-2 [NCGC00250412-19], the “excess over highest single agent” value is -46.

Turning to `CCOC(=O)C1=C(O)C(=O)N(Cc2ccccc2)C1` + Cc1sc2c(c1C)C(c1ccc(Cl)cc1)=N[C@@H](CC(=O)OC(C)(C)C)c1nnc(C)n1-2 [NCGC00250412-19], the “excess over highest single agent” value is -90.7.

For `Cc1ccccn1.N.[Cl-].[Cl-].[Pt+2]` + Cc1sc2c(c1C)C(c1ccc(Cl)cc1)=N[C@@H](CC(=O)OC(C)(C)C)c1nnc(C)n1-2 [NCGC00250412-19], the “excess over highest single agent” value was 123.

With `CNC(=O)c1ccc(-c2cnc3ncc(Cc4ccc5ncccc5c4)n3n2)cc1F` + Cc1sc2c(c1C)C(c1ccc(Cl)cc1)=N[C@@H](CC(=O)OC(C)(C)C)c1nnc(C)n1-2 [NCGC00250412-19], the “excess over highest single agent” value is 48.7.

In the case of `OC[C@H]1OC(O)C[C@@H](O)[C@@H]1O` (stereo partly specified) + Cc1sc2c(c1C)C(c1ccc(Cl)cc1)=N[C@@H](CC(=O)OC(C)(C)C)c1nnc(C)n1-2 [NCGC00250412-19], the “excess over highest single agent” value was -201.

On to `N#Cc1c(N(CC(=O)O)CC(=O)O)sc(C(=O)O)c1CC(=O)O` + Cc1sc2c(c1C)C(c1ccc(Cl)cc1)=N[C@@H](CC(=O)OC(C)(C)C)c1nnc(C)n1-2 [NCGC00250412-19], for which the “excess over highest single agent” value is -47.5.

For `C=CCON=C(C[C@H]1O[C@@H]2O[C@]3(C)CC[C@@H]4[C@H](C)CC[C@@H]([C@H]1C)[C@@]24OO3)[C@H]1O[C@@H]2O[C@]3(C)CC[C@H]4[C@H](C)CC[C@@H]([C@@H]1C)[C@@]24OO3` + Cc1sc2c(c1C)C(c1ccc(Cl)cc1)=N[C@@H](CC(=O)OC(C)(C)C)c1nnc(C)n1-2 [NCGC00250412-19], the “excess over highest single agent” value is -427.

Turning to `C[C@H]1[C@@H](O)O[C@@H]2O[C@@]3(C)CC[C@H]4[C@H](C)CC[C@@H]1[C@@]24OO3` + Cc1sc2c(c1C)C(c1ccc(Cl)cc1)=N[C@@H](CC(=O)OC(C)(C)C)c1nnc(C)n1-2 [NCGC00250412-19], the “excess over highest single agent” value was -199.

`C[C@@H]1[C@@H](C(=O)C[C@H]2O[C@@H]3O[C@]4(C)CC[C@@H]5[C@H](C)CC[C@@H]([C@H]2C)[C@@]35OO4)O[C@@H]2O[C@]3(C)CC[C@H]4[C@H](C)CC[C@@H]1[C@@]24OO3` + Cc1sc2c(c1C)C(c1ccc(Cl)cc1)=N[C@@H](CC(=O)OC(C)(C)C)c1nnc(C)n1-2 [NCGC00250412-19]: the “excess over highest single agent” value is -355.

With `Cn1cnc(=N)c2[nH]cnc21` + Cc1sc2c(c1C)C(c1ccc(Cl)cc1)=N[C@@H](CC(=O)OC(C)(C)C)c1nnc(C)n1-2 [NCGC00250412-19], the “excess over highest single agent” value is -164.

Regarding `CN1c2cc(O)c(N=NC(N)=O)cc2CC1S(=O)(=O)O` (stereo unspecified) + Cc1sc2c(c1C)C(c1ccc(Cl)cc1)=N[C@@H](CC(=O)OC(C)(C)C)c1nnc(C)n1-2 [NCGC00250412-19], the “excess over highest single agent” value was -280.

In the case of `O=C(O)C(=O)Nc1cccc(-c2nnn[nH]2)c1` + Cc1sc2c(c1C)C(c1ccc(Cl)cc1)=N[C@@H](CC(=O)OC(C)(C)C)c1nnc(C)n1-2 [NCGC00250412-19], the “excess over highest single agent” value came out at 42.8.

As for `C#CCN(C)CC1=Cc2ccccc2Oc2ccccc21` + Cc1sc2c(c1C)C(c1ccc(Cl)cc1)=N[C@@H](CC(=O)OC(C)(C)C)c1nnc(C)n1-2 [NCGC00250412-19], the “excess over highest single agent” value is -204.

On to `Cc1cnc(CNC(=O)c2c(=O)c3ccc(N4CCCN(C)CC4)nc3n3c2sc2ccccc23)cn1` + Cc1sc2c(c1C)C(c1ccc(Cl)cc1)=N[C@@H](CC(=O)OC(C)(C)C)c1nnc(C)n1-2 [NCGC00250412-19], for which the “excess over highest single agent” value was -259.

For the compound `Cc1cn2cc(C(=O)N(C)CCO)cc(N[C@@H]3CCOc4cccc(C)c43)c2n1` + Cc1sc2c(c1C)C(c1ccc(Cl)cc1)=N[C@@H](CC(=O)OC(C)(C)C)c1nnc(C)n1-2 [NCGC00250412-19], the “excess over highest single agent” value amounted to 64.1.

For the compound `CNC(=O)N1N=C(c2ccc(N)cc2)c2cc3c(cc2CC1C)OCO3` (stereo unspecified) + Cc1sc2c(c1C)C(c1ccc(Cl)cc1)=N[C@@H](CC(=O)OC(C)(C)C)c1nnc(C)n1-2 [NCGC00250412-19], the “excess over highest single agent” value was -19.1.

On to `O=C(CCCCCCC(=O)Nc1cccnc1)NO` + Cc1sc2c(c1C)C(c1ccc(Cl)cc1)=N[C@@H](CC(=O)OC(C)(C)C)c1nnc(C)n1-2 [NCGC00250412-19], for which the “excess over highest single agent” value was -276.

For the compound `Oc1cccc(-c2nc(N3CCOCC3)c3oc4ncccc4c3n2)c1` + Cc1sc2c(c1C)C(c1ccc(Cl)cc1)=N[C@@H](CC(=O)OC(C)(C)C)c1nnc(C)n1-2 [NCGC00250412-19], the “excess over highest single agent” value is -410.

For `Nc1ccc(C(=O)Nc2cccc(-c3nc(N4CCOCC4)c4oc5ncccc5c4n3)c2)cn1` + Cc1sc2c(c1C)C(c1ccc(Cl)cc1)=N[C@@H](CC(=O)OC(C)(C)C)c1nnc(C)n1-2 [NCGC00250412-19], the “excess over highest single agent” value was found to be 98.4.

As for `c1cncc(CN2CCC(n3ncc4c(N5CCOCC5)nc(-c5ccc6[nH]ccc6c5)nc43)CC2)c1` + Cc1sc2c(c1C)C(c1ccc(Cl)cc1)=N[C@@H](CC(=O)OC(C)(C)C)c1nnc(C)n1-2 [NCGC00250412-19], the “excess over highest single agent” value is -140.

With `Cc1ccc(C(=O)Nc2cccc(C(F)(F)F)c2)cc1-c1ccc2nc(NCCN3CCOCC3)ncc2c1` + Cc1sc2c(c1C)C(c1ccc(Cl)cc1)=N[C@@H](CC(=O)OC(C)(C)C)c1nnc(C)n1-2 [NCGC00250412-19], the “excess over highest single agent” value was -140.

`Nc1ncnc2c1c(-c1cccc(OCc3ccccc3)c1)cn2C1CC(CN2CCC2)C1` (stereo unspecified) + Cc1sc2c(c1C)C(c1ccc(Cl)cc1)=N[C@@H](CC(=O)OC(C)(C)C)c1nnc(C)n1-2 [NCGC00250412-19]: the “excess over highest single agent” value was -56.6.

As for `COc1ncc(-c2ccc3nccc(-c4ccnnc4)c3c2)cc1NS(=O)(=O)c1ccc(F)cc1F` + Cc1sc2c(c1C)C(c1ccc(Cl)cc1)=N[C@@H](CC(=O)OC(C)(C)C)c1nnc(C)n1-2 [NCGC00250412-19], the “excess over highest single agent” value is -259.

In the case of `CCn1c(-c2nonc2N)nc2cncc(CNC3CCNCC3)c21` + Cc1sc2c(c1C)C(c1ccc(Cl)cc1)=N[C@@H](CC(=O)OC(C)(C)C)c1nnc(C)n1-2 [NCGC00250412-19], the “excess over highest single agent” value came out at 51.1.

`Cc1ccccc1-n1c(Cn2nc(-c3cccc(O)c3)c3c(N)ncnc32)nc2cccc(C)c2c1=O` + Cc1sc2c(c1C)C(c1ccc(Cl)cc1)=N[C@@H](CC(=O)OC(C)(C)C)c1nnc(C)n1-2 [NCGC00250412-19]: the “excess over highest single agent” value was -224.

On to `O=C(O)[C@]1(Cc2cccc(Nc3nccs3)n2)CC[C@@H](Oc2cccc(Cl)c2F)CC1` + Cc1sc2c(c1C)C(c1ccc(Cl)cc1)=N[C@@H](CC(=O)OC(C)(C)C)c1nnc(C)n1-2 [NCGC00250412-19], for which the “excess over highest single agent” value is -273.

Consider `O=C(O)c1nc(=O)[nH]c(=O)[nH]1` + Cc1sc2c(c1C)C(c1ccc(Cl)cc1)=N[C@@H](CC(=O)OC(C)(C)C)c1nnc(C)n1-2 [NCGC00250412-19], for which the “excess over highest single agent” value is -48.1.

With `CCS(=O)(=O)c1cccc(-c2cc(C(=O)NC3CCN(C)CC3)c(C)c3[nH]c4ncc(C)cc4c23)c1` + Cc1sc2c(c1C)C(c1ccc(Cl)cc1)=N[C@@H](CC(=O)OC(C)(C)C)c1nnc(C)n1-2 [NCGC00250412-19], the “excess over highest single agent” value is -197.

For the compound `CO[C@H]1C[C@@H]2CC[C@@H](C)[C@@](O)(O2)C(=O)C(=O)N2CCCC[C@H]2C(=O)O[C@H]([C@H](C)C[C@@H]2CC[C@@H](O)[C@H](OC)C2)CC(=O)[C@H](C)/C=C(\C)[C@@H](O)[C@@H](OC)C(=O)[C@H](C)C[C@H](C)/C=C/C=C/C=C/1C` + Cc1sc2c(c1C)C(c1ccc(Cl)cc1)=N[C@@H](CC(=O)OC(C)(C)C)c1nnc(C)n1-2 [NCGC00250412-19], the “excess over highest single agent” value is -737.

As for `CC[C@@H]1/C=C(\C)C[C@H](C)C[C@H](OC)[C@H]2O[C@@](O)(C(=O)C(=O)N3CCCC[C@H]3C(=O)O[C@H](/C(C)=C/[C@@H]3CC[C@H](Cl)[C@H](OC)C3)[C@H](C)[C@@H](O)CC1=O)[C@H](C)C[C@@H]2OC` + Cc1sc2c(c1C)C(c1ccc(Cl)cc1)=N[C@@H](CC(=O)OC(C)(C)C)c1nnc(C)n1-2 [NCGC00250412-19], the “excess over highest single agent” value was -132.

Turning to `CO[C@H]1C[C@@H]2CC[C@@H](C)[C@@](O)(O2)C(=O)C(=O)N2CCCC[C@H]2C(=O)O[C@H]([C@H](C)C[C@@H]2CC[C@@H](OC(=O)C(C)(CO)CO)[C@H](OC)C2)CC(=O)[C@H](C)/C=C(\C)[C@@H](O)[C@@H](OC)C(=O)[C@H](C)C[C@H](C)/C=C/C=C/C=C/1C` + Cc1sc2c(c1C)C(c1ccc(Cl)cc1)=N[C@@H](CC(=O)OC(C)(C)C)c1nnc(C)n1-2 [NCGC00250412-19], the “excess over highest single agent” value was -419.

Regarding `CO[C@H]1C[C@@H]2CC[C@@H](C)[C@@](O)(O2)C(=O)C(=O)N2CCCC[C@H]2C(=O)O[C@H]([C@H](C)C[C@@H]2CC[C@@H](OP(C)(C)=O)[C@H](OC)C2)CC(=O)[C@H](C)/C=C(\C)[C@@H](O)[C@@H](OC)C(=O)[C@H](C)C[C@H](C)/C=C/C=C/C=C/1C` + Cc1sc2c(c1C)C(c1ccc(Cl)cc1)=N[C@@H](CC(=O)OC(C)(C)C)c1nnc(C)n1-2 [NCGC00250412-19], the “excess over highest single agent” value was -543.

For the compound `C=CC[C@@H]1/C=C(\C)C[C@H](C)C[C@H](OC)[C@H]2O[C@@](O)(C(=O)C(=O)N3CCCC[C@H]3C(=O)O[C@H](/C(C)=C/[C@@H]3CC[C@@H](O)[C@H](OC)C3)[C@H](C)[C@@H](O)CC1=O)[C@H](C)C[C@@H]2OC` + Cc1sc2c(c1C)C(c1ccc(Cl)cc1)=N[C@@H](CC(=O)OC(C)(C)C)c1nnc(C)n1-2 [NCGC00250412-19], the “excess over highest single agent” value is -143.

With `CO[C@H]1C[C@@H]2CC[C@@H](C)[C@@](O)(O2)C(=O)C(=O)N2CCCC[C@H]2C(=O)O[C@H]([C@H](C)C[C@@H]2CC[C@@H](OCCO)[C@H](OC)C2)CC(=O)[C@H](C)/C=C(\C)[C@@H](O)[C@@H](OC)C(=O)[C@H](C)C[C@H](C)/C=C/C=C/C=C/1C` + Cc1sc2c(c1C)C(c1ccc(Cl)cc1)=N[C@@H](CC(=O)OC(C)(C)C)c1nnc(C)n1-2 [NCGC00250412-19], the “excess over highest single agent” value was -598.
